# Test results: PubChem BioAssay (NCATS)
# Records with an inconclusive call do not appear. Entries that show only a call come without a potency. Activity calls are given as the source filed them. The call rests on the fitted dose curve; in most records, active means well fitted curve in the direction sought with a large enough effect; inconclusive means small, poorly fitted or top-dose-only effect, or another doubt; inactive means no such curve, though single readings can be large; an effect the other way counts as inactive or inconclusive.
# Experiments:
# [1] = P-glycoprotein substrates identified in KB-8-5-11 adenocarcinoma cell line, qHTS therapeutic library screen (AID 1346987); details: KB-8-5-11 (P-gp overexpressing) viability, CellTiter-Glo, 72 h; series mostly up to 44.5 µM; further: nearly all actives have a fitted effect of over 65% in size
# Procedure, shortened: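 P-gp-mediated resistance screen: KB-8-5-11 cells treated 72 h with compounds in dose-response. CellTiter-Glo viability.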
# [2] = tested on: Zika virus NS2B-NS3 protease (linked construct); assay: Primary screen NINDS Rhodamine qHTS for Zika virus inhibitors (AID 1347160); details: purified NS2B-NS3 protease, Rhodamine110 substrate fluorescence; series mostly up to 33.1 µM; further: nearly all actives have a fitted effect of over 55% in size; further: potency means the concentration at half of the fitted maximal effect
# Procedure, shortened: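 Kinetic fluorescence (Ex 480 nm, Em 540 nm) over 15 min with 1.5 microM Rhodamine110 peptide and 25 nM linked protease.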
# [3] = tested on: Zika virus NS2B-NS3 protease (linked construct); assay: Confirmatory screen NINDS AMC qHTS for Zika virus inhibitors (AID 1347152); details: Purified linked NS2B-NS3, AMC substrate fluorescence; series mostly up to 56.6 µM; further: potency means the concentration at half of the fitted maximal effect; nearly all actives have a fitted effect of over 70% in size
# Procedure, shortened: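 IC50s from 4-parameter Hill fits of percent inhibition, based on AMC fluorescence gain (340/450 nm) over 15 min with 10 microM Bz-Nle-KRR-AMC. Enzyme: 1 nM linked NS2B-NS3 in Tris-HCl pH 8.0; 15-min compound preincubation.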
# [4] = tested on: Zika virus NS2B-NS3 protease (unlinked complex); assay: Confirmatory screen GU AMC qHTS for Zika virus inhibitors (AID 1347153); details: Recombinant NS2B-NS3 protease, AMC substrate fluorescence; series mostly up to 111 µM;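 further: enzyme at 25 nM with substrate at 10 µM below its Km of 18.3 µM; potency means the concentration at half of the fitted maximal effect; nearly all actives have a fitted effect of over 70% in size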
# Procedure, shortened: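 Fluorescence change (ex 340/em 450 nm) over 15 min, ~20% substrate conversion, normalized to no-inhibitor and no-enzyme controls, then Hill-fitted. Unlinked protease at 25 nM; AMC peptide 10 µM.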
# [5] = Confirmatory screen GU Rhodamine qHTS for Zika virus inhibitors qHTS (AID 1347157); details: purified enzyme assay, Rhodamine110 substrate fluorescence, 15 min; series mostly up to 114 µM; further: nearly all actives have a fitted effect of over 70% in size; further: potency means the concentration at half of the fitted maximal effect
# Procedure, shortened: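 Percent inhibition came from the 15-min rise in Rhodamine110 fluorescence (1.5 microM substrate, ~15% conversion), normalized to no-inhibitor and no-enzyme wells and Hill-fitted. Unlinked protease, 25 nM, pH 8.0 Tris buffer; compounds up to 114 microM, 15-min preincubation.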
# [6] = Confirmatory screen NINDS Rhodamine qHTS for Zika virus inhibitors (AID 1347161); details: purified enzyme assay, Rhodamine110 substrate fluorescence, 15 min; series mostly up to 114 µM; further: nearly all actives have a fitted effect of over 60% in size; further: potency means the concentration at half of the fitted maximal effect
# Procedure, shortened: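 Enzyme (25 nM, linked NS2B-NS3) was preincubated 15 min with compound in 10 mM Tris-HCl pH 8.0, 0.01% Tween 20. Rhodamine110 substrate (1.5 microM) was then added and fluorescence read at start and after 15 min.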
# [7] = tested on: Zika virus NS2B-NS3 protease (linked); assay: 384 well plate NINDS AMC confirmatory qHTS for Zika virus inhibitors (AID 1347163); details: Recombinant NS2B-NS3 protease, Ac-VKTGKR-AMC fluorescence; series mostly up to 100 µM; further: potency means the concentration at half of the fitted maximal effect; nearly all actives have a fitted effect of over 50% in size
# Procedure, shortened: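 Linked protease 5/30/60 nM final; cpds up to 1 mM final, ~15 min preinc. Substrate Ac-VKTGKR-AMC 30 microM final. RT, dark, 25 min; FI ex 355/em 460; normalized to no-enzyme/no-inhibitor ctrls.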
# [8] = tested on: Zika virus NS2B-NS3 protease (linked construct); assay: 384 well plate NINDS Rhodamine confirmatory qHTS for Zika virus inhibitors (AID 1347164); details: rhodamine-110 peptide substrate fluorescence; series mostly up to 100 µM;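 further: fluorescence from protease cleavage of Ac-LKRR-rhodamine 110 substrate; potency means the concentration at half of the fitted maximal effect; nearly all actives have a fitted effect of over 65% in size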
# Procedure, shortened: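 Fluorescence at 485/538 nm was measured 25 minutes after adding 10 microM Ac-LKRR-Rd substrate, in the dark at room temperature. The protease (5, 30 or 60 nM final) had been preincubated ~15 minutes with compound; aprotinin as control.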
# [9] = Vero cells viability qHTS for Zika virus inhibitors (AID 1347167); details: cytotoxicity counter-screen (Zika); series mostly up to 45.9 µM
# Procedure, shortened: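 Compounds were tested in concentration series on cells grown in DMEM containing 4% FBS. After 24 to 48 hours, cellular ATP was measured by luminescence with CellTiter Glo.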
# [10] = ZIKV-mCherry secondary qHTS for Zika virus inhibitors (AID 1347158); details: Vero cells, ZIKV-mCherry infection imaging, 48-72 h; series mostly up to 49.2 µM; further: potency means the concentration at half of the fitted maximal effect
# Procedure, shortened: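 After overnight seeding at 37 °C, Vero cells receive compound and then ZIKV-mCherry (MOI 1). Following 48-72 h infection, cells are fixed, counterstained with Hoechst, and imaged; percent infected cells is derived from an mCherry intensity cut-off of 450 RFU.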
# [11] = tested on: Zika virus NS2B-NS3 protease (unlinked complex); assay: Primary screen GU Rhodamine qHTS for Zika virus inhibitors: Unlinked NS2B-NS3 protease assay (AID 1347159); details: Recombinant ZIKV NS2B-NS3 protease, Rhodamine110 substrate fluorescence; series mostly up to 107 µM; further: nearly all actives have a fitted effect of over 60% in size; further: potency means the concentration at half of the fitted maximal effect
# Procedure, shortened: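 A qHTS format was used, with compound concentrations ranging up to 114 microM. Each compound was preincubated with 25 nM NS2B-NS3 protease, and the substrate was then added at 1.5 microM. Curves were fitted with a 4-parameter Hill model.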
smiles,measurement,setting,value
C[C@H]1CCN2C[C@]34C[C@@]5(C(=O)Nc6c5ccc5c6OC=CC(C)(C)O5)C(C)(C)C3C[C@]12C(=O)N4C (stereo partly specified),Potency,[1],inactive
same,Potency,[2],inactive
COc1ccc(-n2c(=O)[nH]c3cc(C(=O)NCc4ccc(Cl)cc4)sc3c2=O)nc1OC,Potency,[1],inactive
same,Potency,[2],inactive
CCOc1ccc(-c2cc(NC(=O)c3c(F)cccc3F)c(C(=O)O)s2)cc1,Potency,[3],17.5 µM (active)
same,Potency,[4],27.8 µM (active)
same,Potency,[5],4.41 µM (active)
same,Potency,[2],5.01 µM (active)
same,Potency,[6],3.12 µM (active)
same,Potency,[7],7.08 µM (active)
same,Potency,[8],5.01 µM (active)
same,outcome,[9],inactive
CC(C)(O)C1CC=C(C(=O)OC[C@H]2O[C@@H](OC(=O)C3=CCC(C(C)(C)O)CC3)[C@H](O)[C@@H](O)[C@@H]2O)CC1 (stereo partly specified),Potency,[1],inactive
same,Potency,[2],inactive
COc1cc(/C=C/C(=O)O[C@@H]2O[C@H](CO)[C@@H](O)[C@H](O)[C@H]2O)ccc1O,Potency,[1],inactive
same,Potency,[2],8.91 µM (active)
C=C(C)C1Cc2c(ccc3c2OCC(c2ccc(O)cc2O)C3)O1 (stereo unspecified),Potency,[1],inactive
same,Potency,[2],inactive
CC1=CC(=O)CC(C)(C)C1/C=C/C(C)OC1OC(COC2OCC(O)C(O)C2O)C(O)C(O)C1O (stereo unspecified),Potency,[1],inactive
same,Potency,[2],inactive
C=C1CC/C=C(/CO)C(=O)C[C@@H]2[C@@H]1C[C@@]2(C)COC(C)=O,Potency,[1],inactive
same,Potency,[2],inactive
CC1(C)CC[C@]2(C(=O)O)CC[C@]3(C)C(=CCC4[C@@]5(C)CC[C@H](O)C(C)(C)C5CC[C@]43C)C2C1 (stereo partly specified),Potency,[1],inactive
same,Potency,[2],inactive
CC(O)C(=O)/C=C/C=C/C(=O)OC1C=C2COC(=O)C2(O)C2(C)CCCC(C)(C)C12 (stereo unspecified),Potency,[1],inactive
same,Potency,[2],inactive
O=C(OCC1=C[C@@H](O)[C@@H]2C=CO[C@@H](O[C@@H]3O[C@H](CO)[C@@H](O)[C@H](O)[C@H]3O)[C@H]12)c1ccc(O)cc1,Potency,[1],inactive
same,Potency,[2],inactive
CC1=CC2=C(C)C(=O)C(C)(O)C(O)C2CO1 (stereo unspecified),Potency,[1],inactive
same,Potency,[2],inactive
C=C(C(=O)O)C1CC(OC(=O)CC(C)CC)C2(C)CCCC(=C)C2C1 (stereo unspecified),Potency,[1],inactive
same,Potency,[2],inactive
CC12CC(c3ccoc3)OC(=O)C1CCC1(C)C2CCC(O)C1(C)O (stereo unspecified),Potency,[1],inactive
same,Potency,[2],inactive
CC(C)CC(=O)OC[C@@]1(O)C[C@@]23CC[C@H]4[C@@](C)(CCC[C@@]4(C)C(=O)O)[C@@H]2CC[C@@H]1C3,Potency,[1],inactive
same,Potency,[2],inactive
CC1CC(=O)[C@]2(O)C(C(=O)OCCc3ccc(O)c(O)c3)=CO[C@@H](O[C@@H]3O[C@H](CO)[C@@H](O)[C@H](O)[C@H]3O)[C@H]12 (stereo partly specified),Potency,[1],inactive
same,Potency,[2],inactive
C/C1=C\CC[C@]2(C)O[C@H]2C(=O)c2c(C)coc2C1,Potency,[1],inactive
same,Potency,[2],inactive
COC(=O)[C@H](c1ccccc1Cl)N1CCC2SC(=O)C=C2C1 (stereo partly specified),Potency,[1],inactive
same,Potency,[2],inactive
CC(=O)OCC1=CCC2C(C)(C)CCCC2(C)C12CCC(C)(CC(=O)O)O2 (stereo unspecified),Potency,[1],inactive
same,Potency,[2],inactive
COc1cnc(-c2ccc(Cn3c(CC(C)(C)C(=O)O)c(SC(C)(C)C)c4cc(OC[C@@H]5Cc6ccccc6N5C(C)=O)ccc43)cc2)nc1,Potency,[3],12.2 µM (active)
same,Potency,[5],1.53 µM (active)
same,Potency,[10],10 µM (active)
same,Potency,[11],3.98 µM (active)
same,Potency,[2],3.16 µM (active)
same,Potency,[6],2.43 µM (active)
same,Potency,[7],0.631 µM (active)
same,Potency,[8],1.78 µM (active)
same,outcome,[9],inactive
CC/C=C\CC1C(CC(=O)O)CCC1OC1OC(CO)C(O)C(O)C1O (stereo unspecified),Potency,[1],inactive
same,Potency,[2],inactive
C=C(COC(=O)CC(C)C)C1Cc2cc(C(C)=O)ccc2O1 (stereo unspecified),Potency,[1],inactive
same,Potency,[2],inactive
O=C(O)Cn1nnc(-c2ccc(CN(CCCCOc3ccc(CN4CCCC4)cc3)CCc3ccccc3)cc2)n1,Potency,[1],inactive
same,Potency,[2],inactive
Cc1ccc([C@@H]2CC=C(C(=O)O)[C@H](c3ccc(C(C)(C)C)cc3)N2S(=O)(=O)c2ccc(C)cc2)cc1,Potency,[3],15.6 µM (active)
same,Potency,[4],19.7 µM (active)
same,Potency,[5],3.12 µM (active)
same,Potency,[11],2.51 µM (active)
same,Potency,[2],2.24 µM (active)
same,Potency,[6],2.78 µM (active)
same,Potency,[7],3.55 µM (active)
same,Potency,[8],4.47 µM (active)
same,outcome,[9],inactive
Cc1ccccc1-n1nc(-c2c(-c3ccc(F)cc3)nn3c2NC[C@@H](CO)C3)ccc1=O,Potency,[5],inactive
same,Potency,[11],inactive
same,Potency,[6],inactive
C=C(C(=O)O)[C@@H]1CC[C@H](C)[C@@H]2CC(=O)C(C)=C2C1,Potency,[1],inactive
same,Potency,[2],inactive
O=C(O)c1cccc(CN2C(=O)/C(=C(\c3ccccc3)c3ccc(Cl)cc3)c3ccccc32)c1,Potency,[11],1.41 µM (active)
C=C1Cc2c(Cl)cc3[nH]c4c5c3c2[C@@]2(O)[C@@H]1C[C@@H]2C(C)(C)O[C@H]5C1CC[C@@]2(O)[C@@]35O[C@@H]3[C@H]3OC(C)(C)[C@H]3O[C@H]5CC[C@]2(C)[C@@]41C (stereo partly specified),Potency,[1],inactive
same,Potency,[2],inactive
